This is part of a sample that, as a whole, favours compounds with a hit. Of some 83,000 tested, about 20% had one in any assay.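 Compound tested at a single concentration for 48 hours in 96-well plates; a percent growth value below 10 was scored as active.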 Active and inactive are the calls of the source.
Assays:
Assay in all cases: NCI-60 one-dose screen, 48 h (100 = growth as untreated, 0 = no growth, -100 = all killed)
Conditions in all cases: 10 µM unless noted
HCT-15 colon = system: HCT-15 colon
HT29 colon = system: HT29 colon
SNB-75 CNS = system: SNB-75 CNS
SNB-19 CNS = system: SNB-19 CNS
U251 CNS = system: U251 CNS
PC-3 prostate = system: PC-3 prostate
UACC-62 melanoma = system: UACC-62 melanoma
LOX IMVI melanoma = system: LOX IMVI melanoma
SK-MEL-28 melanoma = system: SK-MEL-28 melanoma
SK-MEL-2 melanoma = system: SK-MEL-2 melanoma
EKVX NSCLC = system: EKVX NSCLC
SN12C renal = system: SN12C renal
UO-31 renal = system: UO-31 renal
ACHN renal = system: ACHN renal
CAKI-1 renal = system: CAKI-1 renal
CCRF-CEM leukemia = system: CCRF-CEM leukemia
MOLT-4 leukemia = system: MOLT-4 leukemia
SK-MEL-5 melanoma = system: SK-MEL-5 melanoma
TK-10 renal = system: TK-10 renal
A498 renal = system: A498 renal

Measured: growth

O=C(Nc1ccc(NC(=O)c2cc(=O)[nH]c3ccccc23)cc1)Nc1cccc(Cl)c1
inactive: HCT-15 colon 103% | HT29 colon 88.4% | SNB-75 CNS 74.4% | SNB-19 CNS 95.2% | U251 CNS 89.4% | PC-3 prostate 76.5% | UACC-62 melanoma 84.6% | LOX IMVI melanoma 87.7% | SK-MEL-28 melanoma 109% | SK-MEL-2 melanoma 101% | EKVX NSCLC 85.2% | SN12C renal 88.8% | UO-31 renal 65.3% | ACHN renal 97.6% | CAKI-1 renal 78.1% | CCRF-CEM leukemia 77.1% | MOLT-4 leukemia 79.7%

CCCCCN1C=C/C(=C\C(=O)n2ccc3ccccc32)c2ccccc21
inactive: HCT-15 colon 98.4% | HT29 colon 80.6% | SNB-75 CNS 90.9% | SNB-19 CNS 106% | U251 CNS 91.1% | SK-MEL-5 melanoma 97.3% | UACC-62 melanoma 67% | LOX IMVI melanoma 92% | SK-MEL-28 melanoma 104% | SK-MEL-2 melanoma 96.9% | EKVX NSCLC 69.3% | SN12C renal 89.9% | UO-31 renal 49.4% | TK-10 renal 110% | ACHN renal 93.5% | CAKI-1 renal 70.6% | CCRF-CEM leukemia 94.6% | MOLT-4 leukemia 90%

C#CCNC(=O)[C@]1(C)CC[C@]2(C)CC[C@@H]3C(=CC[C@H]4[C@@]3(C)CC[C@H]3C(C)(C)C(=O)CC[C@]43C)[C@@H]2C1
inactive: HCT-15 colon 98% | HT29 colon 93.1% | SNB-75 CNS 102% | SNB-19 CNS 102% | U251 CNS 99.1% | SK-MEL-5 melanoma 93.3% | UACC-62 melanoma 83.2% | LOX IMVI melanoma 96.2% | SK-MEL-28 melanoma 102% | SK-MEL-2 melanoma 96.2% | EKVX NSCLC 100% | UO-31 renal 80.5% | TK-10 renal 86.4% | ACHN renal 98% | CAKI-1 renal 83.1% | CCRF-CEM leukemia 69.4% | MOLT-4 leukemia 93.1%

COc1cc(/C=C\c2cc(/C=C\c3ccc(O)c(OC)c3)n(C(=O)COc3ccccc3)n2)ccc1O
inactive: SNB-75 CNS 22.7% | SNB-19 CNS 14.8% | SK-MEL-28 melanoma 18.4% | EKVX NSCLC 28.1% | SN12C renal 15.7% | TK-10 renal 12.7% | ACHN renal 18% | CAKI-1 renal 24.2% | A498 renal 11.2%
active: HCT-15 colon 9.64% | HT29 colon -33.2% | U251 CNS 8.81% | SK-MEL-5 melanoma -28.8% | UACC-62 melanoma 4.88% | LOX IMVI melanoma 3.23% | SK-MEL-2 melanoma -18.7% | UO-31 renal 0.475% | CCRF-CEM leukemia 6.79%

O=C(CCN1CCCC1)Nc1ccc2c(NCCc3ccccc3)c3ccccc3nc2c1
inactive: HCT-15 colon 12% | SK-MEL-5 melanoma 11.2% | ACHN renal 11%
active: HT29 colon 4.99% | SNB-75 CNS -70.8% | SNB-19 CNS -17.9% | U251 CNS -24% | UACC-62 melanoma -55.1% | LOX IMVI melanoma -68% | SK-MEL-28 melanoma -17.4% | EKVX NSCLC -4.89% | SN12C renal -12.5% | UO-31 renal -10.8% | TK-10 renal 3.29% | CAKI-1 renal 4.47% | CCRF-CEM leukemia -9.81% | MOLT-4 leukemia -17.6%

O=[N+]([O-])c1ccc(NC(=S)N/N=C/c2cc3ccccc3n3nnnc23)cc1
inactive: HCT-15 colon 27.3% | HT29 colon 99.8% | SNB-75 CNS 58.2% | SNB-19 CNS 29.8% | U251 CNS 30.2% | PC-3 prostate 34.5% | UACC-62 melanoma 65.4% | LOX IMVI melanoma 39.2% | SK-MEL-28 melanoma 79% | EKVX NSCLC 36.6% | SN12C renal 58.5% | TK-10 renal 56.8% | ACHN renal 29.9% | CAKI-1 renal 25.4% | CCRF-CEM leukemia 11.3% | MOLT-4 leukemia 20.4%
active: UO-31 renal -1.57%

O=C(NO)c1ccc(-n2nc(-c3ccccc3)c3ccccc32)cc1
inactive: HCT-15 colon 18.5% | HT29 colon 41.7% | SNB-75 CNS 12.1% | SNB-19 CNS 47.4% | U251 CNS 34.4% | SK-MEL-5 melanoma 57.6% | UACC-62 melanoma 34.5% | LOX IMVI melanoma 24.8% | SK-MEL-28 melanoma 72.5% | SK-MEL-2 melanoma 90.9% | EKVX NSCLC 42.3% | SN12C renal 32.9% | UO-31 renal 34.6% | TK-10 renal 31.5% | ACHN renal 26.9% | CAKI-1 renal 45.6% | A498 renal 58.8% | CCRF-CEM leukemia 12.9% | MOLT-4 leukemia 26.9%

O=C(/C=C/c1ccc(Cl)cc1)c1ccc(NC(=O)N2CCN(c3cc4c(cc3F)c(=O)c(C(=O)O)cn4C3CC3)CC2)cc1
active: LOX IMVI melanoma 6.5%
inactive: HCT-15 colon 96.4% | HT29 colon 89.3% | SNB-75 CNS 92.1% | SNB-19 CNS 87.6% | U251 CNS 92.4% | SK-MEL-5 melanoma 93.6% | UACC-62 melanoma 76.1% | SK-MEL-28 melanoma 99.2% | SK-MEL-2 melanoma 98.2% | EKVX NSCLC 98.4% | SN12C renal 86.4% | UO-31 renal 80.2% | TK-10 renal 107% | ACHN renal 101% | CAKI-1 renal 82.7% | CCRF-CEM leukemia 72.2% | MOLT-4 leukemia 92.1%

COc1ccc(/C=C2\Oc3cc(OCCCN4CCCCC4)ccc3C2=O)cc1OC
inactive: HCT-15 colon 76.4% | HT29 colon 59.3% | SNB-75 CNS 78.9% | SNB-19 CNS 93.7% | U251 CNS 94.2% | SK-MEL-5 melanoma 94.5% | UACC-62 melanoma 99.1% | LOX IMVI melanoma 81.7% | SK-MEL-28 melanoma 105% | SK-MEL-2 melanoma 108% | EKVX NSCLC 91.5% | SN12C renal 93.5% | UO-31 renal 67.9% | TK-10 renal 89.1% | ACHN renal 93.2% | CAKI-1 renal 92.8% | CCRF-CEM leukemia 28.9% | MOLT-4 leukemia 83.3%

C[C@H]1[C@H]2[C@H]3CC[C@@H]4[C@@]5(C)CC[C@H](O)C(C)(C)[C@@H]5CC[C@@]4(C)[C@]3(C)CC[C@]23CO[C@]1(C)[C@@H](C(=O)/C=C\c1ccco1)C3
inactive: HCT-15 colon 106% | HT29 colon 98.1% | SNB-75 CNS 78.4% | SNB-19 CNS 75.3% | U251 CNS 69.4% | LOX IMVI melanoma 89% | SK-MEL-28 melanoma 36.7% | EKVX NSCLC 105% | SN12C renal 101% | UO-31 renal 77% | TK-10 renal 97.4% | ACHN renal 44.3% | CAKI-1 renal 55.8% | A498 renal 96.2% | CCRF-CEM leukemia 101%
active: SK-MEL-5 melanoma 8.55% | UACC-62 melanoma 7.16% | SK-MEL-2 melanoma 9.51%

COc1ccc(C(=O)C2C(C#N)C(C#N)C3c4ccccc4C=CN23)cc1 (configuration not stated)
inactive: HCT-15 colon 94.5% | HT29 colon 84.4% | SNB-75 CNS 74.8% | SNB-19 CNS 85.4% | U251 CNS 93.6% | SK-MEL-5 melanoma 84.2% | UACC-62 melanoma 63% | LOX IMVI melanoma 87.8% | SK-MEL-28 melanoma 98.9% | EKVX NSCLC 84.2% | SN12C renal 80.9% | UO-31 renal 60.7% | TK-10 renal 131% | ACHN renal 91.3% | CAKI-1 renal 72.4% | A498 renal 80.9% | CCRF-CEM leukemia 82.5% | MOLT-4 leukemia 95.6%

COC(=O)/C=C1\S/C(=N\NC(=O)c2cc3ccc2/C=C\c2ccc(cc2)/C=C\3)N(Cc2ccccc2)C1=O
inactive: HCT-15 colon 27.8% | HT29 colon 12.4% | SNB-75 CNS 51.2% | SNB-19 CNS 56.9% | U251 CNS 55% | SK-MEL-5 melanoma 82.3% | UACC-62 melanoma 51.9% | SK-MEL-28 melanoma 101% | EKVX NSCLC 77.7% | UO-31 renal 45% | TK-10 renal 95.5% | ACHN renal 46.1% | CAKI-1 renal 65.8%
active: LOX IMVI melanoma 6.21% | CCRF-CEM leukemia 3.83% | MOLT-4 leukemia 1.09%

CC(c1ccccc1)C(C(=O)c1ccccc1)c1ccccc1 (configuration not stated)
inactive: HCT-15 colon 107% | HT29 colon 75.4% | SNB-75 CNS 63.9% | SNB-19 CNS 91% | U251 CNS 96.3% | PC-3 prostate 94.8% | UACC-62 melanoma 94% | LOX IMVI melanoma 82.3% | SK-MEL-28 melanoma 94% | SK-MEL-2 melanoma 85.1% | SN12C renal 88.5% | UO-31 renal 119% | TK-10 renal 66.2% | ACHN renal 48.9% | CAKI-1 renal 89.2% | A498 renal 93.3%

OCc1cnccc1NCCCOc1ccccc1
inactive: HCT-15 colon 105% | HT29 colon 102% | SNB-75 CNS 99.6% | SNB-19 CNS 94.9% | U251 CNS 98.2% | SK-MEL-5 melanoma 97.1% | UACC-62 melanoma 90.5% | LOX IMVI melanoma 99.4% | SK-MEL-28 melanoma 109% | SK-MEL-2 melanoma 107% | EKVX NSCLC 105% | SN12C renal 94.3% | UO-31 renal 87.9% | TK-10 renal 92.5% | ACHN renal 108% | CAKI-1 renal 95.7% | A498 renal 91.9% | CCRF-CEM leukemia 88.8% | MOLT-4 leukemia 96.6%

O=C(C[n+]1cccc2ccccc21)c1ccc(O)c(O)c1
active: CCRF-CEM leukemia -13.8% | MOLT-4 leukemia 6.56%
inactive: HCT-15 colon 20.8% | HT29 colon 40.7% | SNB-75 CNS 66% | SNB-19 CNS 74.5% | U251 CNS 91.1% | SK-MEL-5 melanoma 82.7% | UACC-62 melanoma 69.7% | LOX IMVI melanoma 28.3% | SK-MEL-28 melanoma 84.7% | SK-MEL-2 melanoma 90.8% | EKVX NSCLC 76.8% | UO-31 renal 50.6% | TK-10 renal 39% | ACHN renal 23.7% | CAKI-1 renal 83.6% | A498 renal 88.4%

COc1ccc(C/C(C)=C(/c2ccc(OCCCN(C)C)cc2)c2ccc(OC(C)=O)cc2)cc1
active: HT29 colon 4.9% | SK-MEL-28 melanoma 2.23%
inactive: HCT-15 colon 19.3% | SNB-75 CNS 74.1% | SNB-19 CNS 82.3% | U251 CNS 61.7% | SK-MEL-5 melanoma 69.6% | UACC-62 melanoma 51.3% | LOX IMVI melanoma 47.8% | SK-MEL-2 melanoma 101% | EKVX NSCLC 80.9% | SN12C renal 80.8% | UO-31 renal 62.2% | TK-10 renal 98.9% | ACHN renal 85% | CAKI-1 renal 81.6% | CCRF-CEM leukemia 63.1% | MOLT-4 leukemia 55.9%

— PubChem BioAssay (NCI)
